In general, AC50 refers to the midpoint of the concentration-response curve, whichever way the signal moves.

“And” between values parts separate entries of the source, which are not always exact repeats. Equal values may be shown once. The campaign covered roughly 16,000 compounds. About 5,800 (36%) were called active. Not shown: some 23% with an inconclusive outcome. Calls follow the shape of the dose curve; as a rule, active = well fitted curve in the direction sought with a large enough effect; inconclusive = small, poorly fitted or top-dose-only effect, or effect the other way; inactive = no such curve, though single readings can be large or run the other way. Some of the results follow.
% is scaled to controls: 0 for no effect and ±100 for the full control effect.

For this assay, the target named is Cytochrome P450 2C19 (Homo sapiens) (UniProt P33261). The assay can be described thus: Cytochrome panel assay with activity outcomes. Conditions: recombinant CYP, pro-luciferin dealkylation, luminescence, p450-cyp2c19; series mostly up to 57.1 µM.
Chain of Cytochrome P450 2C19 (Homo sapiens) (P33261 whole entry, looked up): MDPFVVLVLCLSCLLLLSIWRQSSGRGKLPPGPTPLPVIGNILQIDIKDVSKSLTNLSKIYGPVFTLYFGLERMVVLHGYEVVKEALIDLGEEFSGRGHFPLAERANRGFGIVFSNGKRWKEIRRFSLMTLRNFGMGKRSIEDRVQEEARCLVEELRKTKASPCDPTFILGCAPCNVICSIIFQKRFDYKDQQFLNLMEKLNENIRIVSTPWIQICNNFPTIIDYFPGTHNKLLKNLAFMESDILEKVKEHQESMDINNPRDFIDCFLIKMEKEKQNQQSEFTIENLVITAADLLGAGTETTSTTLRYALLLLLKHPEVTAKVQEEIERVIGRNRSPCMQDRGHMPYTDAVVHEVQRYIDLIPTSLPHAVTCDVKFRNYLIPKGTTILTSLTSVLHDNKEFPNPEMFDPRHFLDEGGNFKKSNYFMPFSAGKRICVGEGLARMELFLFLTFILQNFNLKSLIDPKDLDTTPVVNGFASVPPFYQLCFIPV
As for `CO[C@@H]1/C=C\O[C@]2(C)Oc3c(C)c(O)c4c(O)c(cc(O)c4c3C2=O)NC(=O)/C(C)=C\C=C/[C@H](C)[C@@H](O)[C@H](C)[C@H](O)[C@H](C)[C@H](OC(C)=O)[C@@H]1C`, the activity, negative = inhibition is -13.1% [at 11.4 µM] (inactive).

Turning to `Cc1csc(NC(=O)Cc2c[nH]c3ccccc23)n1`, the AC50 is 7.08 µM (active).

With `CCN(CC)C[C@@H](O)c1ccc2ccc3ccccc3c2c1`, the activity, negative = inhibition is -3.19% [at 11.4 µM] (inactive).

On to `O=c1cnc2cnc(Nc3ccccc3)nc2n1CCc1ccccc1`, for which the AC50 was 2 µM (active).

For the compound `COc1cccc(-c2cncnc2-n2ccnc2)c1`, the AC50 is 0.631 µM (active).

Consider `CN1CCN(C2=Cc3ccccc3Oc3ccc(Cl)cc32)CC1`, for which the half-maximal activity concentration (AC50) is 3.98 µM (active).

With `CC=C(/C(=C/C)c1ccc(O)cc1)c1ccc(O)cc1`, the AC50 was 3.16 µM (active).

As for `Cc1cccc(CNc2nc(-c3cccc(NS(C)(=O)=O)c3)nc3ccccc23)c1`, the AC50 is 2.51 µM (active).

Take `Cc1ccsc1/C=C1/SC(=O)N(CC(=O)N2CCOCC2)C1=O`: the AC50 entry was “inactive”.

As for `COc1ccc(CNc2ccnc(-c3cccc(C#N)c3)n2)c(OC)c1`, the AC50 was 3.98 µM (active).

`CN(C)CC[C@H](c1ccc(Cl)cc1)c1ccccn1`: the AC50 entry was “inactive”.

With `O=C(Cn1nnc(-c2ccccc2)n1)OCc1ccccc1`, the AC50 was 3.98 µM (active).

In the case of `COc1cc(N=C(N)N=C(N)N)c2ncccc2c1`, the activity, negative = inhibition is 36.7% [at 11.4 µM] (inactive).

As for `CC(=O)OC[C@H]1O[C@@H](O/N=C(\C)CCC(=O)OC[C@@H]2O[C@H](C#Cc3ccccc3)C=C[C@@H]2Oc2ccc(C)cc2)[C@H](OC(C)=O)[C@@H](OC(C)=O)[C@H]1OC(C)=O`, the activity, negative = inhibition was -18.3% [at 11.4 µM] (inactive).

Take `COC(=O)[C@@]1(Cc2ccccc2)[C@H]2c3cc(C(=O)N4CCCC4)n(Cc4cccc5ccccc45)c3C[C@H]2CN1C(=O)c1ccccc1`: the AC50 was 2.51 µM (active).

With `O=c1onc2n1-c1cc(Br)ccc1OC2`, the AC50 result was “inactive”.

`Cc1ccccc1CSc1nccn1-c1ccccc1`: the AC50 was 0.631 µM (active).

Regarding `O=[N+]([O-])c1ccc2c(c1)S(=O)c1ccccc1-2` (centres undefined), the activity, negative = inhibition was 14.6% [at 11.4 µM] (inactive).

Turning to `CCN(CC)CCOc1ccc(Cc2ccccc2)cc1`, the AC50 was 15.8 µM (active).

Take `COc1ccc(NC(C)=O)cc1NC(=O)CN1CCN(C2c3ccccc3-c3ccccc32)CC1`: the AC50 was 2.51 µM (active).

As to `CC(C)n1nnnc1SCC(=O)c1ccc2c(c1)OCCO2`, the AC50 was 10 µM (active).

As for `c1ccc(CN2CC[C@@H](CNc3ncnc4ccccc34)C2)cc1`, the activity, negative = inhibition is -7.26% [at 11.4 µM] (inactive).

Consider `Cc1ccc(=O)n(-c2ccccc2)c1`, for which the AC50 entry was “inactive”.

Turning to `CCOC(=O)c1c(CC(C)C)csc1NC=O`, the AC50 was 14.1 µM (active).

In the case of `Cc1ccc(CNC(=O)Cn2cncn2)cc1`, the AC50 is 7.94 µM (active).

As to `CC(C)CN1CC2(CCN(C(=O)c3cccc(F)c3)CC2)C1`, the AC50 entry is “inactive”.

Take `COCCNc1ncnc2ccc(-c3ccccc3CN(C)C)cc12`: the AC50 result was “inactive”.

For the compound `COc1ccccc1C(c1nnnn1C(C)(C)C)N1CCN(Cc2ccncc2)CC1` (centres undefined), the AC50 was 2.24 µM (active).

With `COc1ccccc1CN1CCC2(CC1)CCN(C(=O)c1cccn1C)CC2`, the AC50 result was “inactive”.

With `COc1cccc(CSCC(=O)O)c1`, the activity, negative = inhibition is -7.72% [at 11.4 µM] (inactive).

Turning to `COc1ccc(CC(=O)N2CCN(c3ccc(C4=NNC(=O)CC4C)cc3)CC2)cc1` (centres undefined), the AC50 result was “inactive”.

Regarding `COC(=O)[C@@]1(Cc2ccccc2)[C@H]2c3cc(C(=O)N4CCCC4)n(Cc4ccsc4Br)c3C[C@H]2CN1C(=O)c1ccccc1`, the AC50 is 2.51 µM (active).

For `COc1ccc(-c2nc3cnc(Nc4cccc(OC)c4)nc3n(CCC#N)c2=O)cc1`, the AC50 result was “inactive”.

With `C[C@@H](C1=C(CCN(C)C)Cc2ccccc21)c1ccccn1`, the AC50 was 2.51 µM (active).

As to `CSc1nc(Cl)cc(N(CCO)CCO)n1`, the AC50 result is “inactive”.

Regarding `CCCN1C(=O)/C(=C/c2ccc(C)s2)SC1=Nc1ccc(OC)cc1`, the AC50 is 11.2 µM (active).

`CCSc1nc2nc(C)cc(C)n2n1`: the AC50 entry is “inactive”.

Regarding `COc1ccc(N2CCN(C(=S)Nc3cccc(C)c3)CC2)cc1`, the AC50 result was “inactive”.

Turning to `Cc1nc2c(n1C1CCCCC1)C(=O)c1ccccc1C2=O`, the concentration at half-maximal activity (AC50) was 2.82 µM (active).

With `S=C1N[C@H](c2ccccc2)N[C@H](c2ccccc2)S1`, the AC50 was 3.98 µM (active).

As for `Cc1cc(C)cc(C(=O)N(C)[C@H](Cc2ccc(-c3ccccc3)cc2)C(=O)N[C@@H](Cc2c[nH]c3ccccc23)C(=O)O)c1`, the AC50 was 10 µM (active).

Consider `COc1ccc2[nH]cc(CCNc3ncnc4ccc(-c5ccc6c(c5)OCO6)cc34)c2c1`, for which the AC50 is 1.58 µM (active).

As for `CCn1c2ccccc2c2cc(NC(=O)C/C(C)=N/NC(=O)c3ccccc3N)ccc21`, the AC50 was 2.24 µM (active).

For `COc1ccc(-c2nc3cnc(N4CCOCC4)nc3n(C[C@H]3CCCO3)c2=O)cc1`, the AC50 entry was “inactive”.

As to `CCC(CC)C(=O)Nc1cccc(/C(C)=N\NC(=O)c2ccc(C)s2)c1`, the AC50 result was “inactive”.

For `Cn1cccc1C(=O)N1CCC[C@@]2(CCN(c3ccccc3)C2)C1`, the half-maximal activity concentration (AC50) is 5.01 µM (active).

For `COC(=O)N1CCC2(CCCN(c3ccc(-c4ccccc4)cc3)C2)CC1`, the AC50 entry was “inactive”.

Turning to `Cc1cc(NC(=O)Nc2ccc(F)cc2)no1`, the AC50 was 14.1 µM (active).

`COc1ccc(Oc2ncc3ncc(=O)n(CCc4ccccc4)c3n2)cc1`: the AC50 result is “inactive”.

Turning to `CNc1ncnc2c1ncn2[C@H]1C[C@H](OP(=O)(O)O)[C@H](COP(=O)(O)O)O1`, the AC50 was 1 µM (active).

As to `COC(=O)c1ccc(N2CCN(c3ccccc3)CC2)c(NC(=O)C2CC2)c1`, the AC50 entry was “inactive”.

Consider `Cc1ccccc1Cn1nc(C)c(NC(=O)c2sc3ccccc3c2Cl)c1C`, for which the AC50 was 14.1 µM (active).

As for `CCCCC1(C)Nc2ccccc2-c2nc3ccccc3n21` (centres undefined), the AC50 is 0.708 µM (active).

Turning to `N#Cc1ccc(CN2CC[C@@]3(CCCN(C(=O)c4cc(C(F)(F)F)cc(C(F)(F)F)c4)C3)C2)cc1`, the AC50 entry was “inactive”.

For `O=C(O)CNC(=O)[C@@H](CS)Cc1ccccc1`, the AC50 entry was “inactive”.

As for `Cc1noc(C)c1C(=O)N1CCC[C@@]2(CCN(C(=O)Nc3ccccc3)C2)C1`, the AC50 result is “inactive”.

Turning to `O=S(=O)(NCc1cc(-c2ccccc2)no1)c1ccc(Cl)cc1`, the AC50 was 0.708 µM (active).

Regarding `COc1ccc(C(=O)N2CCC3(CCN(Cc4ccccc4OC)CC3)CC2)cc1`, the AC50 entry was “inactive”.

Consider `c1ccc(-c2cccc(N3CCC4(CCNCC4)CC3)c2)cc1`, for which the AC50 entry is “inactive”.

For `C#CC[N+](CC)(CC)CC#Cc1cccc(Cl)c1`, the AC50 entry was “inactive”.

Turning to `Cc1ccc(C2=NN(S(C)(=O)=O)C(c3cccs3)C2)cc1` (centres undefined), the AC50 is 0.447 µM (active).

Take `C/C(CCN1CCCCc2nc(C)c(C)cc21)=N\O[C@@H](C)c1cn([C@H](CO)Cc2ccccc2)nn1`: the activity, negative = inhibition is -12.5% [at 11.4 µM] (inactive) and 36.9% [at 11.4 µM] (inactive).

As for `CC(C)(C)c1nc(SCC(=O)Nc2ccc3c(c2)OCCO3)c2ccccc2n1`, the AC50 is 1.78 µM (active).

For `CC(=O)NCCc1c[nH]c2ccc(O)cc12`, the AC50 result was “inactive”.

For `Cc1cc2c(cc1C)-c1nnc(-c3ccc4ccccc4n3)n1C(C)(C)C2`, the AC50 entry is “inactive”.

Consider `COc1ccc(N(C)S(=O)(=O)c2ccc3c(c2)CCC(=O)N3)cc1`, for which the AC50 is 6.31 µM (active).

For the compound `O=c1c(-c2nnc(SCc3ccc(Cl)c(Cl)c3)o2)cccn1Cc1ccccc1`, the AC50 is 1.41 µM (active).

In the case of `COc1ccccc1CNc1cc(-c2ccc(C(=O)N(C)C)cc2)ncn1`, the AC50 entry is “inactive”.

Regarding `CC(C)NC(=O)N1CCCC2(CCN(C(=O)c3csnn3)CC2)C1`, the AC50 entry is “inactive”.

As to `CC1(C)[C@@H]2CC[C@@]1(CS(=O)(=O)Nc1ccccc1)C(=O)C2`, the AC50 was 2 µM (active).

With `COc1ccccc1NC(=O)c1cnc2n(c1=O)CCS2`, the AC50 result is “inactive”.

Take `Cn1c(SCc2nc3ccccc3n2CCO)nc2ccccc21`: the AC50 is 6.31 µM (active).

Regarding `Cc1ccc(C)c(Cn2c(C(=O)OC(C)C)cc3c2ccn3C)c1`, the AC50 was 1.78 µM (active).

Take `O=C(Nc1cccc(F)c1)N1CC[C@@]2(CCCN(C(=O)c3cnccn3)C2)C1`: the AC50 result is “inactive”.

Consider `Cc1ccc(/C=C/C(=O)N2CC(C)CC(C)C2)o1` (centres undefined), for which the AC50 was 11.2 µM (active).

Regarding `CC[C@@]12CCCN3CCc4c(n(c5ccccc45)C(=O)C1)[C@H]32`, the activity, negative = inhibition was -19.6% [at 11.4 µM] (inactive).

For `Cc1cc(NC(=O)c2ccccc2Cl)c(C(C)C)cc1O`, the AC50 was 3.98 µM (active).

Turning to `O=C1c2ccccc2C(=O)N1CCCSc1ccccc1`, the AC50 is 0.631 µM (active).

With `CSCC[C@H](NC(=O)c1nn(C)c(=O)c2ccccc12)c1nc2ccccc2[nH]1`, the AC50 was 14.1 µM (active).

Consider `C[C@@H](CN(C)C)CN1c2ccccc2CCc2ccccc21`, for which the AC50 result is “inactive”.

In the case of `CC(=O)N1CCC2(CCN(Cc3ccncc3)CC2)CC1`, the AC50 result was “inactive”.

`O=C(c1ccco1)N1CCC2(CCCN(Cc3ccncc3)C2)CC1`: the AC50 was 10 µM (active).

As for `CN(C)c1ncc2ncc(=O)n(CCc3ccccc3)c2n1`, the AC50 is 2 µM (active).

Take `COCCCNC(=O)C1CCN(S(=O)(=O)N(CC(C)C)CC(C)C)CC1`: the AC50 entry is “inactive”.

Take `O=C(O)c1ccccc1C(=O)Nc1nccs1`: the AC50 result was “inactive”.

In the case of `CCOC(=O)n1c(=O)n(Cc2c(Cl)cccc2Cl)c2ccccc21`, the AC50 is 2 µM (active).

On to `CCOC(=O)NCN1C(=O)C2C3C=CC(C3)C2C1=O` (centres undefined), for which the AC50 is 28.2 µM (active).

With `CCCN(CCC)C(=O)[C@@H](CCC(=O)O)NC(=O)c1ccccc1`, the AC50 entry was “inactive”.

On to `O=C(Nc1cccc(F)c1)N1CCCC2(CCN(C(=O)c3cc(C(F)(F)F)cc(C(F)(F)F)c3)CC2)C1`, for which the AC50 result is “inactive”.

On to `COCCOC(=O)C1=C(C)NC(=O)N(C(C)=O)C1c1ccc(Cl)cc1` (centres undefined), for which the AC50 is 3.55 µM (active).

Turning to `O=C(O)[C@@H](S)[C@H](S)C(=O)O`, the activity, negative = inhibition is -39.9% [at 11.4 µM] (inactive).

In the case of `COc1cccc(NC(=O)CSc2nc3ccccc3cc2Cc2ccccc2)c1`, the AC50 is 0.251 µM (active).

For the compound `CC(=O)[C@@H](C)CCO[C@@]1(C)OCC[C@@H]1C`, the activity, negative = inhibition was -8.65% [at 11.4 µM] (inactive).

Regarding `N#CCCn1c(=O)cnc2cnc(N3CCNCC3)nc21`, the AC50 entry was “inactive”.

The values are drawn from PubChem BioAssay AID1851 (National Center for Advancing Translational Sciences (NCATS), 2009).
